Test in all cases: qHTS profiling for inhibitors of Plasmodium falciparum proliferation (AID 504749); also: nearly all actives have a fitted effect of over 60% in size
Holding throughout (conditions): P. falciparum in erythrocytes, SYBR Green DNA, 72 h; series mostly up to 28.7 µM
In general terms: qHTS replaces the single test concentration by a dilution series.

One assay has as its system CP329. The essentials: (§1)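 P. falciparum-infected erythrocytes (0.3% parasitemia, 2.5% hematocrit) incubated with compound 72 h at 37 C, 5% CO2. Parasite DNA detected by SYBR Green after lysis, overnight at room temperature; normalised to 0.29 uM artemisinin and DMSO.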
The next assay deals with CP335. An outline of the steps:
as §1

The next assay deals with DFO2036. An outline of the steps: as §1
In the next assay the test system is DIV14. An outline of the steps: as §1
In another assay the test system is DIV17. An outline of the steps:
as §1

For a further assay, the system named is DIV30. The essentials: as §1
For a further assay, the system named is Dd2. The essentials: as §1
The next assay concerns ECU. The essentials: as §1
The subject of the next assay is FAB9. An outline of the steps:
as §1

Another assay has as its system GB4. An outline of the steps: as §1
A further assay has as its system HB3. An outline of the steps:
as §1

The next assay concerns ICS. An outline of the steps:
as §1

Another assay relates to JCK. An outline of the steps:
as §1

The test system of the next assay is N140. An outline of the steps: as §1
Another assay relates to P93_24. The essentials:
as §1

A further assay deals with P94_40. The essentials: as §1
Another assay concerns PAD. The essentials: as §1
A further assay relates to PC15. The essentials:
as §1

A further assay relates to PC26. The essentials: as §1
Another assay has as its system PC49. An outline of the steps:
as §1

Several values for one entry are separate records, joined by “and”; a condition that tells them apart may be missing. Equal entries are not always repeated. Inconclusive results are not listed. Activity calls are given as the source filed them. Calls follow the shape of the dose curve; as a rule, active = well fitted inhibition curve with a large enough effect; inconclusive = small, poorly fitted or top-dose-only effect; inactive = flat fitted curve, though single readings scatter.
Potency is read from the fitted curve at half-maximal effect.

`Cc1ncc2n1-c1ccc(Cl)cc1C(c1ccccc1F)=NC2`: the Potency entry in the assay with CP329, in the assay on CP335, in the assay with DFO2036, in the assay on DIV14, in the assay with DIV17 and with DIV30 was “inactive” each time. The Potency entry with Dd2, in the assay with ECU, in the assay with FAB9, in the assay on GB4, in the assay with HB3 and in the assay with ICS was “inactive” each time. Also, the Potency result in the assay on JCK, in the assay on N140, in the assay on P93_24, with P94_40, in the assay on PAD and in the assay with PC15 was “inactive” each time. For the same compound, the Potency result in the assay with PC26 and with PC49 was “inactive” in each case.
Consider `NCc1cccnc1`, for which the Potency entry with CP329, in the assay with CP335, in the assay with DFO2036, with DIV14, in the assay on DIV17 and in the assay on DIV30 was “inactive” each time. Besides, the Potency result in the assay on Dd2, in the assay on ECU, in the assay with FAB9, in the assay with GB4, in the assay with HB3 and with ICS was “inactive” each time. In addition, the Potency entry in the assay with JCK, in the assay on N140, with P93_24, with P94_40, with PAD and with PC15 was “inactive” each time. For the same compound, the Potency result in the assay with PC26 and in the assay on PC49 was “inactive” in each case.
Regarding `COP(=S)(OC)Oc1ccc(Sc2ccc(OP(=S)(OC)OC)cc2)cc1`, the Potency entry in the assay on CP329, in the assay on CP335, with DFO2036, in the assay with DIV14, in the assay on DIV17 and with DIV30 was “inactive” each time. In addition, the Potency entry in the assay with Dd2, in the assay on ECU, in the assay with FAB9, with GB4, with HB3 and with ICS was “inactive” each time. Besides, the Potency result in the assay on JCK, with N140, in the assay with P93_24, in the assay with P94_40, in the assay on PAD and in the assay on PC15 was “inactive” in each case. In addition, the Potency entry with PC26 and with PC49 was “inactive” in each case.
For the compound `Oc1c(Br)cc(Br)cc1Br`, the Potency entry in the assay on CP329, in the assay with CP335, in the assay on DFO2036, in the assay on DIV14, in the assay with DIV17 and in the assay on DIV30 was “inactive” throughout. The Potency result in the assay with Dd2, in the assay on ECU, in the assay on FAB9, with GB4, with HB3 and in the assay on ICS was “inactive” in each case. Moreover, the Potency entry in the assay with JCK, in the assay on N140, in the assay on P93_24, with P94_40, with PAD and with PC15 was “inactive” each time. For the same compound, the Potency entry in the assay with PC26 and in the assay with PC49 was “inactive” throughout.
On to `NC(=O)CN1CCCC1=O`, for which the Potency result in the assay on CP329, in the assay with CP335, with DFO2036, in the assay on DIV14, with DIV17 and with DIV30 was “inactive” each time. In addition, the Potency result with Dd2, with ECU, in the assay on FAB9, with GB4, in the assay with HB3 and in the assay with ICS was “inactive” each time. The Potency entry in the assay on JCK, in the assay on N140, in the assay on P93_24, with P94_40, in the assay with PAD and in the assay on PC15 was “inactive” throughout. The Potency result with PC26 and with PC49 was “inactive” throughout.
Take `COP(=O)(OC)OC=C(Cl)Cl`: the Potency entry with CP329, with CP335, with DFO2036, in the assay with DIV14, in the assay with DIV17 and in the assay with DIV30 was “inactive” throughout. For the same compound, the Potency entry in the assay on Dd2, in the assay with ECU, in the assay with FAB9, in the assay on GB4, in the assay on HB3 and in the assay on JCK was “inactive” in each case. Moreover, the Potency entry in the assay with N140, with P93_24, in the assay with P94_40, in the assay on PAD, in the assay on PC15 and with PC26 was “inactive” each time. Further, the Potency result with PC49 is “inactive”.
Regarding `C[C@]12CC[C@H]3[C@@H](CC=C4C[C@@H](O)CC[C@@]43C)[C@@H]1CC[C@@H]2O`, the Potency result in the assay on CP329, in the assay with CP335, in the assay with DFO2036, in the assay on DIV14, in the assay with DIV17 and in the assay with DIV30 was “inactive” each time. Further, the Potency result in the assay on Dd2, with ECU, with FAB9, with GB4, with HB3 and in the assay on ICS was “inactive” in each case. Moreover, the Potency result with JCK, in the assay on N140, in the assay with P93_24, in the assay with P94_40, with PAD and in the assay on PC15 was “inactive” in each case. The Potency result in the assay with PC26 and in the assay on PC49 was “inactive” each time.
As for `CCN(CC)C(C)C(=O)c1ccccc1` (centres undefined), the Potency result in the assay on CP329, with CP335, with DFO2036, in the assay with DIV14, in the assay with DIV17 and in the assay on DIV30 was “inactive” in each case. The Potency result in the assay on Dd2, in the assay on ECU, with FAB9, in the assay on GB4, with HB3 and with ICS was “inactive” in each case. For the same compound, the Potency result with JCK, in the assay with N140, in the assay on P93_24, in the assay with P94_40, in the assay on PAD and with PC15 was “inactive” throughout. Besides, the Potency entry with PC26 and in the assay on PC49 was “inactive” in each case.
Consider `NC(=O)OCCCc1ccccc1`, for which the Potency entry with CP329, in the assay on CP335, in the assay with DFO2036, in the assay on DIV14, in the assay with DIV17 and in the assay on DIV30 was “inactive” throughout. Also, the Potency entry with Dd2, in the assay with ECU, with FAB9, in the assay with GB4, with HB3 and with ICS was “inactive” throughout. The Potency result in the assay with JCK, with N140, with P93_24, in the assay with P94_40, in the assay on PAD and with PC15 was “inactive” throughout. For the same compound, the Potency result with PC26 and in the assay with PC49 was “inactive” throughout.
For the compound `CC[n+]1c(-c2ccccc2)c2cc(N)ccc2c2ccc(N)cc21`, the Potency in the assay with CP329 is 107 nM (active) and 426 nM (active); in the assay on CP335, 84.9 nM (active) and 239 nM (active); in the assay on DFO2036, 89.1 nM (active) and 251 nM (active); in the assay on DIV14 it was 53.6 nM (active) and 107 nM (active); with DIV17, 53.6 nM (active) and 151 nM (active); with DIV30, 426 nM (active) and 1.9 µM (active). Further, the Potency is 20 nM (active) and 100 nM (active) with Dd2; 141 nM (active) and 447 nM (active) in the assay on ECU; 79.4 nM (active) and 89.1 nM (active) with FAB9; 75.7 nM (active) and 169 nM (active) with GB4; 126 nM (active) and 316 nM (active) in the assay on HB3; 44.7 nM (active) and 126 nM (active) in the assay with ICS. Moreover, the Potency in the assay on JCK was 79.4 nM (active) and 282 nM (active); in the assay on N140 it was 141 nM (active) and 316 nM (active); in the assay on P93_24 it was 63.1 nM (active) and 158 nM (active); with P94_40 it was 70.8 nM (active) and 355 nM (active); with PAD, 199 nM (active) and 316 nM (active); in the assay with PC15, 251 nM (active) and 891 nM (active). For the same compound, the Potency in the assay with PC26 is 1.51 µM (active) and 2.13 µM (active); in the assay with PC49 it was 178 nM (active) and 316 nM (active).
Consider `CCS(=O)(=O)C(C)(C)S(=O)(=O)CC`, for which the Potency entry in the assay on CP329, with CP335, in the assay on DFO2036, in the assay with DIV14, in the assay on DIV17 and in the assay with DIV30 was “inactive” each time. Also, the Potency entry in the assay with Dd2, in the assay on ECU, in the assay with FAB9, in the assay with GB4, with HB3 and with ICS was “inactive” throughout. Besides, the Potency result in the assay on JCK, with N140, in the assay with P93_24, with P94_40, in the assay on PAD and with PC15 was “inactive” in each case. The Potency entry in the assay on PC26 and in the assay on PC49 was “inactive” in each case.
With `C[N+](C)(C)CCOC(=O)C(O)(c1ccccc1)c1ccccc1`, the Potency result in the assay with CP329, in the assay with CP335, in the assay with DFO2036, with DIV14, in the assay on DIV17 and in the assay on DIV30 was “inactive” in each case. Moreover, the Potency entry with Dd2, with ECU, in the assay with FAB9, in the assay with GB4, with HB3 and in the assay with ICS was “inactive” throughout. The Potency result in the assay with JCK, in the assay on N140, with P93_24, in the assay with P94_40, with PAD and in the assay with PC15 was “inactive” in each case. In addition, the Potency entry in the assay on PC26 and in the assay on PC49 was “inactive” in each case.

Source of the values: PubChem BioAssay (NCATS).
